Measured values taken from PubChem BioAssay AID1220 (Sanford-Burnham Center for Chemical Genomics, 2008).
In all, about 190,000 compounds went through this assay and about 1,300 (0.68%) were called active. The entries come from a sample that favours actives as a whole. Unmarked numbers belong to inactive results. Cut-off read from the data, not from the text of the source: active = inhibition above about 50%; inactive = the rest.

Target: Mannose-6-phosphate isomerase (Homo sapiens) (UniProt P34949)
Sequence (P34949 whole entry, looked up): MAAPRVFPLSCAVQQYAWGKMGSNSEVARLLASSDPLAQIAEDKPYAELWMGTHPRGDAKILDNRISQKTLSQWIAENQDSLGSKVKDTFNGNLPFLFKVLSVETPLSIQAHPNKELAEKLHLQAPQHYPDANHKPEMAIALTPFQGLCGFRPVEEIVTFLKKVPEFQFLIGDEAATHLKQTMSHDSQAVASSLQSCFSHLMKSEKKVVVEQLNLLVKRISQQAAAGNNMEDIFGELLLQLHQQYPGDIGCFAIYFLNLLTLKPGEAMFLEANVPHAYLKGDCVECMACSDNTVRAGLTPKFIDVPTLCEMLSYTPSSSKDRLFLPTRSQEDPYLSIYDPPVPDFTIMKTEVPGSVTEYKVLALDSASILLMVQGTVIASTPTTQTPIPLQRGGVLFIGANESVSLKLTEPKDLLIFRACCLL
Assay: human PMI inhibitors, high substrate, primary screen, biochemical, fluorescence intensity, high mannose 6-phosphate (AID 1220)
Conditions: recombinant PMI enzyme, coupled fluorescence intensity; at 20 µM; stronger effect = higher value

SMILES	inhibition
Cc1[nH]n(-c2ccccc2)c(=O)c1/C=N/O	5.9%
COc1ccc(N2CCN(c3nc4ccccn4c(=O)c3C=O)CC2)cc1	42.4%
O=S(=O)(c1ccc(NC(=S)Nc2ccccc2)cc1)N1CCOCC1	-2.7%
O=C(Nc1ccc2c(c1)OCO2)c1ccc(S(=O)(=O)NCC2CCCO2)cc1 (centres undefined)	-2.4%
Cc1nnc(SCC(=O)c2ccc(C(C)C)cc2)s1	7.2%
Cc1nc2ccc(NC(=S)N3CCCC3)cc2nc1C	52.8% (active)
CCOC(=O)N1CCC(N(CCN(C)C)C(=S)Nc2cccc(Cl)c2)CC1	10.6%
Cc1cc(-c2ccccc2)nc(N(C)C)c1S(C)(=O)=O	2%
CC(C)(C)c1nnc(N/N=C/c2ccccc2O)n(N)c1=O	-27.3%
Cc1ccc(C(=O)N/N=C/c2ccc(N3CCOCC3)cc2)c(C)c1	-8%
Cc1c(Cl)cccc1NC(=O)CSc1nnc(CCNC(=O)OC(C)(C)C)o1	3.7%
O=C(O)c1cc(NCc2c(F)cccc2Cl)ccc1N1CCOCC1	2.7%
Cc1ccc(-c2[nH]c(-c3ccccc3)nc2SCC(=O)NCC2CCCO2)cc1 (centres undefined)	3.3%
O=C(O)Cc1c[nH]c2cccc(O)c12	51.5% (active)
O=C(CN1CCC(NC(=O)Cc2ccccc2)CC1)Nc1ccccc1Br	-0.4%
Oc1c(C(Nc2ccccn2)c2cccnc2)cc(Cl)c2cccnc12 (centres undefined)	43.5%
CSc1nc2sc3c(c2c(=O)n1C1CCCCC1)CCN(C)C3	10.7%
COc1ccccc1N=c1c2c([N+](=O)[O-])cc([N+](=O)[O-])cc2n(O)n1-c1ccccc1OC	-1.7%
Cc1ccccc1-n1c(=O)cc(N2CCCCCC2)[nH]c1=O	62.9% (active)
COC(=O)/C=C1/N/C(=N\c2nc(C)cc(C)n2)N(c2cccc(C)c2)C1=O	50.4% (active)
N#CCn1c2ccccc2c2nc3ccccc3nc21	55.3% (active)
CCOc1ccc(NC(=S)N(CCN2CCOCC2)Cc2cc3cc4c(cc3[nH]c2=O)OCCO4)cc1	24.8%
COc1ccccc1/C=N/Nc1cc(N(C)C)nc(N(C)C)n1	63.4% (active)
CC(=O)c1c(C)oc2c1C(=O)c1ccccc1C2=O	-9.9%

SMILES	inhibition
Cc1ccccc1NC1=C/C(=N\S(=O)(=O)c2cccs2)c2ccccc2C1=O	17.2%
CCN(CC)Cc1cc(C(C)=O)ccc1O	-8.6%
CCOC(=O)CSc1nc2c(c(=O)[nH]c(=O)n2C)n1CCCc1ccccc1	2.2%
COc1ccc2c(C)c(Cc3ccccc3)c(=O)oc2c1OC	0.1%
COc1cccc(/C=N/N2CCOCC2)c1O	3.6%
CCn1cc(C(=O)NCCCN2CCN(C)CC2)c(=O)c2cc(S(=O)(=O)N3CCc4ccccc4C3)ccc21	-2.9%
COc1cc(N)c(Cc2nccc3cc(OC)c(OC)cc23)cc1OC	56.4% (active)
N#Cc1ccsc1NC(=O)CN1CCN(c2ccc(O)cc2)CC1	54.7% (active)
Cc1cc(C)c2c3c(sc2n1)C(c1cccc(F)c1)C(C#N)=C(N)O3 (centres undefined)	-7%
COc1cc(OC)cc(C(=O)N2CCCc3ccccc32)c1	12.7%
CCOC(=O)c1cnn(-c2ccccc2)c1NC(=O)CCl	-1.3%
O=C(NC(=S)Nc1cc(C(F)(F)F)ccc1N1CCOCC1)c1sc2ccccc2c1Cl	2.7%
CCOc1cc(N2CCOCC2)c(OCC)cc1NC(=O)c1ccc(OC(C)C)cc1	19.1%
CCCC12CN3CCN(CC(C3)/C1=N\NC(=O)c1ccccc1Cl)C2	-11.2%
O=C(/C=C/c1cccc(OCc2ccccc2)c1)c1cccnc1	-18.2%
COC(=O)c1ccccc1NC(=O)N1CCN(C(=O)c2ccco2)CC1	13.1%
Cc1c(Cl)cccc1NC(=S)Nc1ccccn1	3.2%
Cc1ccc(N2C(N)=C(C#N)C(c3cccs3)C3=C2CC(C)(C)CC3=O)cc1 (centres undefined)	8.2%
CC(=O)c1cccc(N(C(=O)CNC(=O)c2ccco2)C(C(=O)NCc2ccco2)c2ccccc2)c1 (centres undefined)	-1.4%
COC(=O)Cc1ccc2oc(-c3cccnc3)nc2c1	1.9%
O=C(CC1Nc2ccccc2NC1=O)NCCCN1CCCCCC1 (centres undefined)	0.7%
CCC(=C(c1ccc(OC)cc1)c1ccc(OC)cc1)c1cn(CC(O)CN2CCN(C)CC2)c2ccccc12 (centres undefined)	-5.7%
Fc1ccccc1-c1nc2ccccc2[nH]1	-1.9%
CC1CCC(C(C)C)C(OC(=O)COC(=O)c2cc(O)ccc2N)C1 (centres undefined)	59.5% (active)

SMILES	inhibition
O=C(Cc1c(Cl)cccc1Cl)OCC(=O)N1CCc2ccccc2C1	-1%
CC1C(=O)Nc2ccccc2N1C(=O)C1CC1 (centres undefined)	-7.6%
CCc1ccccc1OCc1nc2ccc(S(=O)(=O)N3CCOCC3)cc2[nH]1	9.5%
Cc1ccc(NC(=O)CN2CCN(CCN=CC3=C(O)CC(C)(C)CC3=O)CC2)cc1	-3.9%
O=C(CNc1cccc2ccccc12)N/N=C/c1ccc([N+](=O)[O-])o1	60.4% (active)
Cc1ccc(C)n1-c1cc(S(=O)(=O)N2CCOCC2)ccc1N1CCCC1	17%
O=C(O/N=C1\CCCc2ccccc21)c1cccc(Cl)c1	7.1%
CCOc1cc(C2CC(=O)N3CN(C4CCCCC4)CSC3=C2C#N)ccc1O (centres undefined)	49%
N#CC1=C(N)Oc2c(ccc3ccccc23)C1c1ccsc1 (centres undefined)	53.2% (active)
N/C(=N\OC(=O)c1cc(Cl)ccc1Cl)c1ccccn1	-10.6%
O=C1N/C(=C/c2ccc(N3CCOCC3)o2)C(=O)N1c1cccc(Cl)c1	15.3%
CCCCN(C(=O)NC(=O)Nc1cccc(C)c1C)S(C)(=O)=O	-3.7%
COc1cccc2c(=O)cc(C)n(CC(=O)Nc3ccccc3C)c12	-2.8%
CCN(CC)c1ccc(NC(=O)c2ccccc2)cc1S(=O)(=O)Nc1ccccc1OC	9.4%
COc1ccc(-n2c3nc4ccccc4nc3c3c(=N)oc(C)nc32)cc1	55.9% (active)
COc1ccc(CN2CCNC(=O)C2CC(=O)N2CCCCO2)cc1OC (centres undefined)	45.9%
CC(C)c1ccccc1NC(=O)COC(=O)CNC(=O)c1ccc(Br)cc1	4.8%
O=C1c2ccccc2C(=O)N1CCSc1ncn[nH]1	-12%
CCC(=O)NC(NC(=S)Nc1cccc2cccnc12)C(Cl)(Cl)Cl (centres undefined)	37.8%
O=C(Nc1cccc2ccccc12)N1CCN(c2ccccc2)CC1	15.4%
Cn1c(SCC(=O)Nc2cccc3ccccc23)nc(O)cc1=O	26.1%
CC(C)(C)c1ccc(S(=O)(=O)N2CCCC2C(=O)N2CCOCC2)cc1 (centres undefined)	3.5%
Cc1cc(NC(=O)CCC(=O)N(CC(=O)NCC2CCCO2)Cc2ccc(F)cc2)no1 (centres undefined)	-6.3%
CN(Cc1ccc(F)cc1)C(=O)CCc1nnc(-c2ccccc2)o1	-0.8%

SMILES	inhibition
COc1cc2c(cc1OC)C1=C(C#N)CN(C3CCCCC3)CN1CC2	32.8%
Cc1ccc(NC(=S)Nc2ccc3cn[nH]c3c2)c(C)c1	44%
CCOC(=O)N1CCC(NC(=O)c2ccc3c(c2)N(Cc2ccccc2)CCS3)CC1	13.2%
Cc1ccc(C2C(C#N)=C(N)SC(N)=C2C#N)o1	-7.3%
COc1ccc2[nH]c(=O)c(CN(Cc3cccs3)C(=S)Nc3cccc(C)c3)cc2c1	5%
Fc1ccccc1NC(=S)Nc1cccc2cnccc12	9.4%
CCCN1C(=O)S/C(=C\c2ccc(N3CCOCC3)cc2C)C1=O	9.4%
COC(=O)Cc1sc(-c2ccccn2)nc1-c1ccccc1	21.2%
O=C(NCC1CCCO1)C(=O)NCC(c1ccco1)N1CCN(c2ccccc2)CC1 (centres undefined)	-4.7%
Oc1c(Br)cc(Cl)cc1C=Nc1ccc(N2CCOCC2)cc1	51.8% (active)
COc1cccc(NC(=O)CNC(=O)c2ccc(C)cc2)c1	0.9%
CN(C)CC/C=C1/c2ccccc2Sc2c(O)cc(Cl)cc21	50% (active)
C/C=C(\C)CN1CCc2cc(OC)c(OC)cc2C1	-34.9%
CCOc1cc(N2CCOCC2)c(OCC)cc1NC(C)C(=O)N1CCC(C)CC1 (centres undefined)	59.1% (active)
O=C(C1CC1)N1CCc2cc(Br)cc(S(=O)(=O)NC3CCCCC3)c21	2.5%
COCCNC(=O)c1c(N)n(-c2ccccc2)c2nc3ccccc3nc12	55.1% (active)
COc1ccc(N2CCN(c3nc4ccc(C)cn4c(=O)c3C=O)CC2)cc1	56.9% (active)
O=C(O)c1ccc(N2Cc3ccccc3C2)cc1O	-70.5%
CN(C)/C=N/c1nc(-c2ccc3c(c2)OCO3)cs1	7.4%
O=C(NCc1ccccc1)C1=C[C@@H](c2csc3ccccc23)C[C@@H](OCc2ccc(CO)cc2)O1	44.5%
Oc1ccc(N=Cc2ccc(-c3cccs3)s2)cc1	55.3% (active)
Cc1ccc(C)c(N2CCN(C(=S)Nc3ccc4nc(N5CCOCC5)cc(C)c4c3)CC2)c1	58.5% (active)
